Laboratory results as given in PubChem BioAssay (Tox21).
Inconclusive results are not listed. Where a call stands in place of a potency, no number is given. Values without a mark were called inactive. Calls of active or inactive are those of the source. Calls follow the shape of the dose curve; as a rule, active = well fitted curve in the direction sought with a large enough effect in the repeat runs; inconclusive = weak or mixed curves; inactive = no such curve, though single readings can be large; an effect the other way counts as inactive or inconclusive.

Legend:
[1] = A CellTox Green Cytotoxicity Assay to monitor cytotoxicity in HEK293 cells - 40 hour (AID 1224871); also: nearly all actives have a fitted effect of over 45% in size
In short: (§1)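 Nonlytic real-time cytotoxicity: HEK293 + CellTox Green reagent plated, 5 h preincubation, pintool compound addition (23 nL in DMSO), 37 C for 40 h, fluorescence measured at successive time points.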

[2] = qHTS RealTime-Glo MT Cell Viability Assay in HEK293 cells - 16 hour (AID 1224872); also: top concentration of the series differs between compounds; nearly all actives have a fitted effect of over 50% in size
In short: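 Viability tracked continuously by luminescence as live cells reduce a prosubstrate for NanoLuc; HEK293 cells preincubated 5 h, compound-treated at 37 C, and read at 0, 8, 16, 24, 32 and 40 h.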

[3] = qHTS RealTime-Glo MT Cell Viability Assay in HepG2 cells - 8 hour (AID 1224873); also: nearly all actives have a fitted effect of over 55% in size
In short: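 Real-time viability: cells seeded at 600 per well together with NanoLuc and cell-permeant prosubstrate, compounds added after 5 h incubation. Luminescence tracked at 0, 8, 16, 24, 32 and 40 h of exposure.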

[4] = qHTS RealTime-Glo MT Cell Viability Assay in HEK293 cells - 40 hour (AID 1224874); conditions: RealTime-Glo luminescence; max response: stronger effect = lower value; also: nearly all actives have a fitted effect of over 50% in size
In short: (§2)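 Cells were seeded together with NanoLuc luciferase and a prosubstrate that viable cells reduce to a luciferase substrate. After a 5 h incubation at 37 C/5% CO2, compounds were added and luminescence was measured repeatedly during 40 h of treatment.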

[5] = A CellTox Green Cytotoxicity Assay to monitor cytotoxicity in HEK293 cells - 24 hour (AID 1224875); also: series mostly up to about 77 µM; nearly all actives have a fitted effect of over 45% in size
In short: as §1

[6] = A CellTox Green Cytotoxicity Assay to monitor cytotoxicity in HepG2 cells - 16 hour (AID 1224876); also: nearly all actives have a fitted effect of over 45% in size
In short: (§3)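 Read-out is fluorescence of a cyanine dye excluded from live cells that stains DNA of dead HepG2 cells, with signal proportional to cytotoxicity. Plates were read at 0, 8, 16, 24, 32 and 40 h after compound addition.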

[7] = qHTS RealTime-Glo MT Cell Viability Assay in HepG2 cells - 32 hour (AID 1224877); also: nearly all actives have a fitted effect of over 55% in size; also: potency is read from the fitted curve at half-maximal effect
In short: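 Viability was tracked continuously by NanoLuc luminescence from prosubstrate reduced by living HepG2 cells, at successive time points over 40 h of compound exposure. Cells with reagent were preincubated 5 h at 37 °C before compound addition.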

[8] = A CellTox Green Cytotoxicity Assay to monitor cytotoxicity in HepG2 cells - 24 hour (AID 1224878); also: nearly all actives have a fitted effect of over 45% in size; also: potency is read from the fitted curve at half-maximal effect
In short: as §3

[9] = qHTS RealTime-Glo MT Cell Viability Assay in HEK293 cells - 0 hour (AID 1224880)
In short: as §2

[10] = A CellTox Green Cytotoxicity Assay to monitor cytotoxicity in HepG2 cells - 40 hour (AID 1224879); also: nearly all actives have a fitted effect of over 40% in size
In short: as §3

Compound	Potency [1]	Potency [2]	Potency [3]	max response [4] [%]	Potency [5]	Potency [6]	Potency [7]	Potency [8]	outcome [9]	Potency [10]
CCOC(=O)C1(c2ccccc2)CCN(CCc2ccc(N)cc2)CC1	inactive	inactive	inactive	-22.8	inactive	inactive	inactive	inactive	inactive	
C=C(C)[C@@H]1CC=C(C=O)CC1	inactive	inactive	inactive	-6.37	inactive	inactive	inactive	inactive	inactive	inactive
Cc1cnc[nH]1	inactive	inactive	inactive	-2.47	inactive	inactive	inactive	inactive	inactive	
CCS(=O)(=O)C(C)(C)S(=O)(=O)CC	inactive	inactive	inactive	3.47	inactive	inactive	inactive	inactive	inactive	
CS(=O)(=O)c1cc(C(F)(F)F)ccc1C(=O)c1cnoc1C1CC1	inactive	inactive	inactive	-3.5	inactive	inactive	inactive	inactive	inactive	inactive
CCCCCCBr	inactive	inactive	inactive	13.7	inactive	inactive	inactive	inactive	inactive	inactive
COc1cc(OC)nc(NC(=O)NS(=O)(=O)c2ncccc2C(=O)N(C)C)n1	inactive	inactive	inactive	7.6	inactive	inactive	inactive	inactive	inactive	
Cc1cc(C)c(C(=O)P(=O)(C(=O)c2c(C)cc(C)cc2C)c2ccccc2)c(C)c1	inactive	inactive	inactive	-8.76	inactive	inactive	inactive	inactive	inactive	
O=C(N[C@H]1CN2CCC1CC2)c1cc2ccoc2cn1	inactive	inactive	inactive	8.57	inactive	inactive	inactive		inactive	
NC(=S)C(N)=S	inactive	inactive	inactive	4.8	inactive	inactive	inactive	inactive	inactive	
CC(=O)CCc1ccc2c(c1)OCO2	inactive	inactive	inactive	0.514	inactive	inactive	inactive	inactive	inactive	inactive
CN1CCN(C(=O)O[C@H]2c3nccnc3C(=O)N2c2ccc(Cl)cn2)CC1	inactive	inactive	inactive	6.06	inactive	inactive	inactive	inactive	inactive	inactive
O=C1CN2CCOC2(c2ccccc2Cl)c2cc(Cl)ccc2N1 (configuration not stated)	inactive	inactive	inactive	-7.26	inactive	inactive	inactive	inactive	inactive	inactive
CCCCOP(=O)(O)OCCCC	inactive	inactive	inactive	0.827	inactive	inactive	inactive	inactive	inactive	inactive
CC1CN1P(=O)(N1CC1C)N1CC1C (configuration not stated)	inactive	inactive	inactive	6.96	inactive	inactive	inactive	inactive	inactive	inactive
CC(=O)[C@H]1CC[C@H]2[C@@H]3CC[C@H]4C[C@H](O)CC[C@]4(C)[C@H]3C(=O)C[C@]12C	inactive	inactive	inactive	-27.6	inactive	inactive	inactive	inactive	inactive	
[O]=[Cd]	inactive	inactive	inactive	15.5	inactive	inactive	inactive	inactive	inactive	
CN(C)CCc1ccc(O)cc1	inactive	inactive	inactive	11.4	inactive	inactive	inactive	inactive	inactive	
O=C(O)C(Br)CBr (configuration not stated)	inactive	inactive	inactive	26	inactive	inactive	inactive	inactive	inactive	
OCCSCSCCO	inactive	inactive	inactive	10.4	inactive	inactive	inactive	inactive	inactive	
CCCCC(=O)Cl	inactive	inactive	inactive		inactive	inactive	inactive	inactive	inactive	inactive
BrCCCCCCBr	inactive	inactive	inactive		inactive	inactive	inactive	inactive	inactive	inactive
CNC(=O)Oc1ccccc1C1OCCO1	inactive	inactive	inactive		inactive	inactive	inactive	inactive	inactive	inactive
COc1cccc(C(=O)NN(C(=O)c2cc(C)cc(C)c2)C(C)(C)C)c1C	inactive	inactive	inactive		inactive	inactive		616 nM (active)	inactive	inactive
CCC1(c2ccccc2)C(=O)NC(=O)NC1=O	inactive	inactive	inactive		inactive	inactive	inactive	inactive	inactive	inactive
COC(=O)c1ccccc1S(=O)(=O)NC(=O)N(C)c1nc(C)nc(OC)n1	inactive	inactive	inactive		inactive	inactive	inactive	inactive	inactive	inactive
CCCCCCI	inactive	inactive	inactive		inactive	inactive	34.7 µM (active)	inactive	inactive	
CCN(CC)C(=O)[C@@H]1C=C2c3cccc4[nH]cc(c34)C[C@H]2N(C)C1	inactive	inactive	inactive		inactive	inactive	inactive	inactive	inactive	inactive
